Only some compounds are listed: those with a hit (about 1.1% of all), similar ones and a draw of the others.
Anesthetic bind: qHTS Assay for Identification of Novel General Anesthetics; Ferritin light chain (Equus caballus), P02791; apoferritin/1-aminoanthracene competitive binding, fluorescence; Potency, µM (series often up to 77.5 µM), without a hit: at the top dose activity change, negative = displacement, hits mostly inhibitors; hit rate 0.074% among 350,000; AID 485281, 2010; note: % is set by controls: 0 for no effect and ±100 for the full control effect; nearly all actives have a fitted effect of over 20% in size
Target sequence (P02791 2-175 limits assumed): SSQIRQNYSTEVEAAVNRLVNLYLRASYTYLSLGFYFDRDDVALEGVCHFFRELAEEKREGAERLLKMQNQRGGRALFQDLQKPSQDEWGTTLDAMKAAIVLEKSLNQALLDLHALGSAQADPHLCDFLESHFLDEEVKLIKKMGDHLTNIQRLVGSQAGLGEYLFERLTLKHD
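Horse-spleen apoferritin (10 uM) in 50% saturated 1-aminoanthracene in PBS was incubated 10 min at room temperature with compound. Fluorescence (ex 380, em 535 nm) was normalized to free and bound 1-AMA, with concentration-response fitted by a four-parameter Hill equation.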
GRP78 ERSR act: qHTS for Inducers of the Endoplasmic Reticulum Stress Response (ERSR) in Human Glioma: qHTS; AID 602332, 2012; hit rate 0.02% among 420,000; U87-MG GRP78 promoter luciferase reporter, 16 h; Potency, µM, for the others: top-dose activation, usual class: activators; note: series mostly up to about 76 µM; % of control where 0% means no effect; nearly all actives have a fitted effect of over 35% in size
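Stably transfected U87-MG glioma cells carrying a GRP78-based luciferase sensor; 16 h compound incubation. Luminescence end-point read 10 min after Bright-Glo addition at room temperature.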
12-LOX inh: Primary qHTS assay for inhibitors of human arachidonate 12S-lipoxygenase (ALOX12): Round 2; purified 12hLO, xylenol orange hydroperoxide absorbance; Potency, µM (titrated, usually from 108 µM), inactives show top-dose activity change, negative = inhibition, hits mostly inhibitors; hit rate 1.1% among 580,000; note: % is set by controls: 0 for no effect and ±100 for the full control effect
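Hydroperoxide product was detected by ferrous iron/xylenol orange as the 573 to 405 nm absorbance ratio. Arachidonic acid at 40 uM (final) was turned over for 30 min at room temperature by 150 nM human 12hLO, pH 7.0 Hepes buffer, after 15 min compound preincubation.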
Chronic BCR inh: qHTS Assay to Find Inhibitors of Chronic Active B-Cell Receptor Signaling. ABC-DLBCL IkBa-CBG/CBR reporter, luminescence ratio, 4 h. Potency, µM (series often up to 46.1 µM), inactives show top-dose activity change, negative = inhibition, hits mostly inhibitors. hit rate 0.05% among 340,000; active = well fitted inhibition curve with a large enough effect in the signal ratio, with a control signal flat, not every such curve was filed as active; inconclusive = small, poorly fitted or top-dose-only effect, or effect the other way, or a change in a side signal; the % refers to the signal ratio;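 note: plate controls were basal doxycycline-induced cells for no effect and cells given 10 µM MG132 for full effect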
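Cell line TMD8 (human ABC DLBCL), stably expressing tet-inducible CBG68-IkBa fusion and CBR; IMDM/0.5% FBS; cpd up to 46 uM; dox induction, 4 h, 37C/5% CO2; dual luminescence; green/red ratio; MG132 control.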
An asterisk follows results filed as active; ? = inconclusive; . = not tested or not shown; ! = not confirmed by another sample; [ ] = another dose, or the depositor's remark. Unless noted, calls come from the whole dose curve; as a rule, active = well fitted curve in the direction sought with a large enough effect; inconclusive = small, poorly fitted or top-dose-only effect, or another doubt; inactive = no such curve, though single readings can be large; an effect the other way counts as inactive or inconclusive. Potency is the fitted concentration of half-maximal effect.

SMILES	Anesthetic bind	GRP78 ERSR act	12-LOX inh	Chronic BCR inh
COc1ccc2c(COC(=O)CNC(=O)c3ccc(C)c(C)c3)cc(=O)oc2c1	.	.	-19%	.
Cc1cc([N+](=O)[O-])ccc1NCc1ccccc1	11µM*	-1%	.	7%
CCOCCCNC(=O)CC1CC2CCC1C2 (configuration not stated)	.	.	17%	.
CCn1c(SCC(=O)Nc2ccc3c(c2)c2ccccc2n3CC)nnc1-c1ccco1	-1%	-4%	11µM*	3%
COCCn1c(C)cnc1CC1CCN(C(=O)Nc2ccccc2F)C1 (configuration not stated)	.	.	30%	.
CCOC(=O)C1CCN(Cc2cc(=O)oc3c(C)cc(C)cc23)CC1	.	.	-1%	.
COc1ccc(-n2c(=O)c(CCc3ccccc3)nc3cnc(N4CCNCC4)nc32)cc1	.	0%	-24%	.
O=C(Nc1ccc(CCO)cc1)c1cc2ccccc2oc1=O	.	.	-11%	.
S=C(NCCc1ccccc1)Nc1ncccn1	.	2%	?	.
CCC(C)c1ccc(NC(=S)NCc2cccs2)cc1 (configuration not stated)	-8%	10%	?	11%
Cc1[nH]n(-c2ccccc2)c(=O)c1/C=N/NC(=O)c1cccc([N+](=O)[O-])c1	-6%	2%	375%	?
COc1ccc2cc(C(=O)NCc3ccccc3CN3CCCC3)c(C)nc2c1	.	.	-1%	.
Cc1cc2c(cc1C)CSC(c1cc(Cl)ccc1O)SC2	.	.	13µM*	.
Cc1ccc(NC(NC(=O)c2ccc(Cl)cc2)C(Cl)(Cl)Cl)cc1 (configuration not stated)	.	.	39%	.
COCC(=O)N1CCN(c2oc(-c3ccco3)nc2C#N)CC1	.	.	-27%	.
N#CC1=C(N)n2c(s/c(=C\c3ccco3)c2=O)=C(C#N)C1c1ccco1 (configuration not stated)	8%	-3%	13µM*	?
COc1cccc(C2C(C(C)=O)=C(O)C(=O)N2CCc2c[nH]c3ccccc23)c1 (configuration not stated)	-10%	-1%	5µM*	?
CCn1ccc2cc(S(=O)(=O)N3CCC(C(=O)NCCCOC(C)C)CC3)ccc21	.	.	5%	.
N#CCSc1ccccc1C(=O)Nc1ccc2c(c1)CCC2	.	.	1.1µM*	.
Cc1[nH]c2ccccc2c1C(=O)C(C)Sc1nnc(CCC(N)=O)n1C1CC1 (configuration not stated)	.	.	-29%	.
CCNC(=S)NCC12CC3CC(CC(C3)C1)C2	.	.	40µM*	.
CCCCCCCc1ccc(-c2nnc(-c3ccc(Br)cc3)o2)cc1	.	.	11%	.
O=C(NCc1cc2n(n1)CCN(C1CCCCC1)C2)Nc1cccc(F)c1	.	.	7%	.
O=C(O)C(Cc1c[nH]c2ccccc12)NS(=O)(=O)c1ccc(Cl)c(C(F)(F)F)c1 (configuration not stated)	-6%	-3%	40µM*	0%
Cc1cccc(NC(=S)NCc2ccc(F)cc2)c1	2%	-3%	-27%	3%
SMILES	Anesthetic bind	GRP78 ERSR act	12-LOX inh	Chronic BCR inh
C[C@H]1[C@@H]2[C@@H](O)C([C@H](C)C(=O)N3CCCC3)CC[C@@]2(C)CC[C@@H]1NC(=O)COc1ccccc1 (some centres not stated)	.	.	59%	.
COc1cccc(NC(=O)CC2Nc3ccccc3NC2=O)c1 (configuration not stated)	.	.	16µM*	.
O=C(c1cnc(Cc2c[nH]c3ccccc23)c(I)c1)N1CCOCC1	.	.	20µM*	.
Clc1ccccc1-c1nccc(-n2ccnc2)n1	-10%	-3%	?	.
C=CCn1c(=O)/c(=C\c2ccccn2)s/c1=C(/C#N)C(=O)NCC1CCCO1 (configuration not stated)	-7%	3%	13%	-1%
N#CC(C#N)=C(N)/C(C#N)=C/c1cc(O)c(O)c(O)c1	-17%	0%	5µM*!	25%
Cc1ccc(Cc2c(-c3cccc(Br)c3)nc3ccc(Br)cn23)cc1	.	2%	25µM*	.
Cc1cccc(NC(=O)CCCc2nc3ccccc3o2)c1	.	.	10%	.
Cc1nn2c(c1-c1ccccc1[S+](C)(=O)[O-])N(Cc1ccc(C(=O)O)s1)CCC2	.	.	32µM*	.
O=[N+]([O-])c1cc(S(=O)(=O)Nc2ccccc2)ccc1N/N=C/c1cn(-c2ccccc2)nc1-c1cccs1	.	.	2%	.
Cc1ccc2c(c1)-c1[nH]c(=S)ncc1CS2	-4%	1%	32µM*	1%
c1csc(CNc2nc(-c3ccc4c(c3)OCO4)nc3ccccc23)c1	.	-2%	11µM*	.
CC1=CC(C)C(COC(=O)C[N+]2(C)CCOCC2)C(C)C1 (configuration not stated)	.	.	20µM*	.
CC(=O)NS(=O)(=O)c1ccc(N=c2ssc3c2-c2ccc(C)cc2NC3(C)C)cc1	-9%	0%	16µM*	?
O=C(NC(C1CC1)C1CC1)c1ccccc1Cl	.	.	-7%	.
C=CCc1ccccc1OCC(O)CN1CCN(c2ccc(C)cc2)CC1 (configuration not stated)	-14%	-4%	0.56µM*	?
Cc1ccc(-n2c(CNc3ccc(C)c(Cl)c3)n[nH]c2=S)cc1	?	0%	45µM*	2%
CCc1c(C)sc(NC(=O)OC)c1C#N	.	.	25µM*	.
CC(C)N=c1scc(-c2cccs2)n1/N=C/c1ccc(O)c(O)c1O	?	7%	14µM*	-10%
CC(=O)NC12CC3CC4C5CC(CC41)CC2C5C3	.	.	29%	.
CS(=O)(=O)Nc1ccccc1CNC(=O)C1CCC1	.	.	5%	.
Clc1ccc(-c2cc3ccccn3c2)cc1	.	.	4µM*	.
CCCCC1Cc2[nH]c(=S)[nH]c(=O)c2C(c2cccc3ccccc23)O1 (configuration not stated)	.	.	13µM*	.
O=C(Cc1cccnc1)N1CCc2c(nc3cc(-c4ccccc4)[nH]n3c2=O)C1	.	.	43%	.
COc1ccc(CNC(=S)Nc2cc(C)ccc2C)cc1	-22%	-4%	?	-1%
SMILES	Anesthetic bind	GRP78 ERSR act	12-LOX inh	Chronic BCR inh
Cc1ccc(Nc2nc(-c3ccc(C)cc3C)cs2)cc1	.	.	6.3µM*	.
CCC(/C=C/[C@@H](C)[C@H]1CCC2C3CC=C4C[C@@H](O)CC[C@]4(C)C3CC[C@@]21C)C(C)C (some centres not stated)	.	.	-28%	.
S=C1NC2=C(CCC/C2=C\c2ccc(Cl)cc2)C(c2ccc(Cl)cc2)N1 (configuration not stated)	-2%	-3%	25µM*	5%
COc1ccc(C2(C(=O)N3CC(CO)C4(CCNCC4)C3)CCCCC2)cc1 (configuration not stated)	.	.	32µM*	.
c1ccc(-c2nc(NCc3cccnc3)c3oc4ccccc4c3n2)cc1	3%	-4%	16µM*	?
COc1ccccc1NC(=O)c1ccccc1NC(=O)c1ccccc1C(=O)O	-13%	0%	1.8µM*	-22%
c1ccc(-c2ccc(OCCCn3cncn3)cc2)cc1	-11%	11%	1.4µM*	?
Cc1ccc2nc(N3C(=O)C(O)=C(C(=O)c4ccco4)C3c3cccs3)sc2c1 (configuration not stated)	?	5%	18µM*	?

Compound activity from PubChem.
